The source of these data is PubChem BioAssay (NCI).

A short description of test [1]: NCI Yeast Anticancer Drug Screen. Data for the rad50 strain (AID 155).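 Further: 0% = growth of vehicle-only cultures of the same strain.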 Particulars: S. cerevisiae rad50 strain growth inhibition, stronger effect = higher value; at 50.0 µM unless noted. A digest of the protocol: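 Cells are treated with compound, grown, and their growth is then scored against vehicle-only cultures of the same repair-deficient yeast strain.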
The nature of test [2]: NCI Yeast Anticancer Drug Screen. Data for the mec2-1 strain (AID 157). Conditions: S. cerevisiae mec2-1 strain, stronger effect = higher value; at 50.0 µM unless noted. The method in brief:
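Vehicle-treated cultures served as reference for growth inhibition of compound-exposed mec2-1 yeast.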

Test [3] can be described thus: NCI Yeast Anticancer Drug Screen. Data for the sgs1 mgt1 strain (AID 161).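 Further: 0% = growth of cultures given vehicle only.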 Conditions: S. cerevisiae sgs1 mgt1 strain, stronger effect = higher value; at 50.0 µM unless noted. A digest of the protocol: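 Read-out: growth inhibition vs vehicle controls. Cells: mutant yeast strain deficient in DNA damage repair.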
Test [4] is described as follows: NCI Yeast Anticancer Drug Screen. Data for the cln2 rad14 strain (AID 165).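 Further: 0% = growth equal to vehicle treated cultures.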 Particulars: S. cerevisiae cln2 rad14 strain, stronger effect = higher value; at 50.0 µM unless noted. The method in brief: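 Each compound was tested on cln2 rad14 yeast. Inhibition of growth was calculated against vehicle-exposed controls.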
Test [5] is described as follows: NCI Yeast Anticancer Drug Screen. Data for the bub3 strain (AID 167). Particulars: S. cerevisiae bub3 mutant strain, stronger effect = higher value; at 50.0 µM unless noted. The method in brief:
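Part of a panel of yeast mutants defective in DNA damage repair or cell cycle regulation. Each strain is grown with compound, and inhibition is calculated relative to solvent-treated cultures.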

Test [6] can be described thus: NCI Yeast Anticancer Drug Screen. Data for the mlh1 rad18 strain (AID 175). Particulars: S. cerevisiae mlh1 rad18 strain growth inhibition, stronger effect = higher value; at 50.0 µM unless noted. A digest of the protocol: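 Vehicle-treated cultures served as the reference for growth inhibition in a yeast strain carrying DNA damage repair alterations exposed to each compound.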

This is part of a sample that, as a whole, favours compounds with a hit. Of some 79,000 tested, about 15% had one in any assay. A number with no mark means an inactive call. Calls of active or inactive are those of the source. No stated cut-off is given here; in the data, active means growth inhibition above about 70%; inactive means the rest.

Regarding `Nc1nnc2nc(C(C(=O)c3ccc(F)cc3)c3nc4nnc(N)n4[nH]c3=O)c(=O)[nH]n12`, the growth inhibition in test [1] was 15.1%; in test [2], 4.15%; in test [3] it was -10.2%; in test [4], 8.45%; in test [5], 0.2%; in test [6], 18.8%.
Consider `CC1CN(S(=O)(=O)c2ccccc2)CCN1S(=O)(=O)c1ccccc1` (stereo not given), for which the growth inhibition is -9.65% in test [1]; -4.3% in test [2]; -8.35% in test [3]; -8.45% in test [4]; 1.5% in test [5]; -0.55% in test [6].
For the compound `CC1=NN(C(=O)Nc2ccc(Cl)cc2)C(=O)C2CCC(=O)N12` (stereo not given), the growth inhibition in test [1] is 2.6%; in test [2], 0.6%; in test [3], 1.1%; in test [4] it was 2.7%; in test [5], -0.45%; in test [6] it was 27%.
For `CC(=O)Nc1ccc(N(C)C)cc1`, the growth inhibition in test [1] was 0.15%; in test [2], -3.4%; in test [3], 0.55%; in test [4] it was 10.2%; in test [5] it was 14.7%; in test [6], -7.85%.
Regarding `Cc1c(CCN2CCOCC2)c(N2CCOCC2)n2c(nc3ccccc32)c1C#N`, the growth inhibition is -14.7% in test [1]; -11.9% in test [2]; -9.2% in test [3]; 1% in test [4]; -16.3% in test [5]; -15% in test [6].
As to `CCCCCC(=O)OCCSCCOC(=O)CCCCC`, the growth inhibition in test [1] is 4.55%; in test [2] it was 1.3%; in test [3] it was -5.85%; in test [4] it was -39.1%; in test [5], 10.8%; in test [6], 0.2%.
`CSc1nc(NC2OC(COC(C)=O)C(OC(C)=O)C(OC(C)=O)C2OC(C)=O)c(N=CC=Nc2c(NC3OC(COC(C)=O)C(OC(C)=O)C(OC(C)=O)C3OC(C)=O)nc(SC)[nH]c2=O)c(=O)[nH]1` (stereo not given): the growth inhibition in test [1] is -13.8%; in test [2] it was -17.7%; in test [3], -13.8%; in test [4], -17.7%; in test [5] it was 6.6%; in test [6] it was 5.75%.
For the compound `NC(=O)C(NCc1ccccc1)c1ccccc1` (stereo not given), the growth inhibition in test [1] was -2.65%; in test [2], 4.4%; in test [3], 1.6%; in test [4], 12.5%; in test [5], 2.6%; in test [6] it was 2.6%.
Regarding `CN(C)/N=C/C=C1\N=C(c2ccccc2)OC1=O`, the growth inhibition in test [1] was 5.75%; in test [2] it was -10.6%; in test [3] it was -17.9%; in test [4] it was -45.7%; in test [5], -0.75%; in test [6], -10.9%.
`CC1=CCCC2C(C=O)(C1)CC(C)C2(CO)CC/C(=C/CO)CO` (stereo not given): the growth inhibition in test [1] is 3.8%; in test [2], 4.05%; in test [3] it was -5.5%; in test [4], 32.8%; in test [5], -3.4%; in test [6] it was -5.7%.
With `CN(C(=O)Cc1ccccc1)n1cn[n+](CC(=O)OC(C)(C)C)c1`, the growth inhibition in test [1] was -3.65%; in test [2] it was -13.6%; in test [3], -12.4%; in test [4] it was -8.35%; in test [5] it was -24.6%; in test [6] it was -23.6%.
As to `CCOC(=O)C(Cc1ccccc1)NC(=O)c1ccc(N=NN(C)C)cc1` (stereo not given), the growth inhibition in test [1] was -19.8%; in test [2] it was -31.7%; in test [3], -37.2%; in test [4] it was -8.15%; in test [5] it was 6.65%; in test [6], -29.6%.
With `Cc1ccc(S(=O)(=O)N(C)c2ccc3c(c2)C(=O)c2ccccc2-3)cc1`, the growth inhibition is 20.6% in test [1]; 14.2% in test [2]; 37% in test [3]; -44.5% in test [4]; 56% in test [5]; 26.4% in test [6].
As to `O=C1CC(Cc2n[nH]c3c2CCCC3)CC(=O)N1`, the growth inhibition was 4.2% in test [1]; 3.8% in test [2]; -4.8% in test [3]; 7.35% in test [4]; -2.15% in test [5]; -7.75% in test [6].
For the compound `Cc1cc(Nc2nnc(-c3cccnc3Oc3ccccc3)s2)ccc1Br`, the growth inhibition in test [1] is 1.25%; in test [2], -6.85%; in test [3], -11.6%; in test [4], 16.7%; in test [5], 0.5%; in test [6], -5.35%.
For `Cc1ccc(C)c(NS(=O)(=O)c2ccc(Cl)cc2)c1`, the growth inhibition is 98.9% (active) in test [1]; 99.2% (active) in test [2]; 99.1% (active) in test [3]; 99.3% (active) in test [4]; 98.8% (active) in test [5]; 99.2% (active) in test [6].
In the case of `O=C1c2ccccc2C(=Cc2cccc([N+](=O)[O-])c2)c2ccccc21`, the growth inhibition in test [1] was 15.6%; in test [2], 18.4%; in test [3], -6.35%; in test [4] it was 9.75%; in test [5], 4.2%; in test [6], 0.6%.
Consider `CCCCCCCC(=O)C1C(=O)OC(C)(C)OC1=O`, for which the growth inhibition in test [1] was 9.65%; in test [2] it was -6.45%; in test [3], -7.85%; in test [4], 9.65%; in test [5], -0.5%; in test [6] it was -7.15%.
On to `CC1=C(CCC(=O)O)c2cc3nc(cc4[nH]c(cc5[nH]c(cc1n2)c(C)c5C1CC1C(=O)O)c(C)c4C1CC1C(=O)O)C(C)=C3CCC(=O)O` (stereo not given), for which the growth inhibition is 0.35% in test [1]; 22.4% in test [2]; 30.3% in test [3]; -0.6% in test [4]; 13.2% in test [5]; 25.1% in test [6].
For `NC1CC(c2ccccc2)NC(c2ccccc2)C1` (stereo not given), the growth inhibition was 10.7% in test [1]; -2.9% in test [2]; -4.8% in test [3]; -8.5% in test [4]; -14.8% in test [5]; 16.2% in test [6].
